# Measurements as given in PubChem BioAssay (NCI).
# The panel holds about 79,000 compounds, 15% with a hit somewhere; the sample as a whole holds those more often. Values without a mark were called inactive. The source made the active and inactive calls. Cut-off read from the data, not from the text of the source: active = growth inhibition above about 70%; inactive = the rest.
# Tests used:
# [1] = NCI Yeast Anticancer Drug Screen. Data for the rad52 strain (AID 147);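 note: 0% = growth of vehicle-treated control cultures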; conditions: S. cerevisiae rad52 mutant growth inhibition, stronger effect = higher value
# Method in brief: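 Inhibition of yeast growth, referenced to vehicle controls, was the measured output for a strain with defective DNA damage repair.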
# [2] = NCI Yeast Anticancer Drug Screen. Data for the wt1 strain (AID 149);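 note: 0% = growth of vehicle-treated wt1 cultures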; conditions: S. cerevisiae wt1 strain (SPY 50644) growth inhibition, stronger effect = higher value
# Method in brief: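 Measured: growth of wt1 yeast under compound versus vehicle treatment, reported as inhibition.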
# [3] = NCI Yeast Anticancer Drug Screen. Data for the rad50EPP+ strain (AID 151);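 note: 0% = growth of vehicle-treated control cultures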; conditions: S. cerevisiae rad50 mutant strain, stronger effect = higher value
# Method in brief: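 Genetically defined yeast (rad50EPP+, DNA damage repair alteration) is grown with compound, and inhibition of growth is expressed relative to vehicle-treated controls.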
# [4] = NCI Yeast Anticancer Drug Screen. Data for the mgt1 strain (AID 153); conditions: S. cerevisiae mgt1 mutant growth inhibition, stronger effect = higher value
# Method in brief: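 In the mgt1 strain, test compounds were added and growth inhibition was determined relative to vehicle-treated controls.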
# [5] = NCI Yeast Anticancer Drug Screen. Data for the rad50 strain (AID 155);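 note: 0% = growth of vehicle-only cultures of the same strain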; conditions: S. cerevisiae rad50 strain growth inhibition, stronger effect = higher value
# Method in brief: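 Growth of the mutant yeast was measured after compound exposure and referenced to vehicle-treated cultures.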
# [6] = NCI Yeast Anticancer Drug Screen. Data for the mec2-1 strain (AID 157); conditions: S. cerevisiae mec2-1 strain, stronger effect = higher value
# Method in brief: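 Each compound was tested on mec2-1 yeast, a strain altered in DNA damage repair or cell cycle control. Growth inhibition is reported relative to vehicle.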
# [7] = NCI Yeast Anticancer Drug Screen. Data for the rad14 strain (AID 159);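 note: 0% = growth of vehicle-treated control cultures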; conditions: S. cerevisiae rad14 strain growth inhibition, stronger effect = higher value
# Method in brief: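 Here, inhibition of yeast growth was measured after compound exposure, using a strain with a genetic defect in DNA damage repair and vehicle-treated cultures as the reference.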
# [8] = NCI Yeast Anticancer Drug Screen. Data for the sgs1 mgt1 strain (AID 161);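 note: 0% = growth of cultures given vehicle only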; conditions: S. cerevisiae sgs1 mgt1 strain, stronger effect = higher value
# Method in brief: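 Inhibition of yeast growth, normalised to vehicle-treated controls, is reported for a strain bearing genetic alterations in DNA damage repair.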
# [9] = NCI Yeast Anticancer Drug Screen. Data for the CLN2oe strain (AID 163);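 note: 0% = growth of vehicle-only control cultures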; conditions: S. cerevisiae CLN2oe strain, stronger effect = higher value
# Method in brief: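 First, the altered yeast strain was treated with each compound; second, its growth was measured; finally, inhibition was derived by comparison with vehicle controls.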
# [10] = NCI Yeast Anticancer Drug Screen. Data for the cln2 rad14 strain (AID 165);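 note: 0% = growth equal to vehicle treated cultures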; conditions: S. cerevisiae cln2 rad14 strain, stronger effect = higher value
# Method in brief: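 Test compounds were added to cln2 rad14 yeast cultures; inhibition of growth was then determined by comparison with vehicle treatment.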
# [11] = NCI Yeast Anticancer Drug Screen. Data for the bub3 strain (AID 167); conditions: S. cerevisiae bub3 mutant strain, stronger effect = higher value
# Method in brief: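 Whole-cell yeast assay. The mutant strain was incubated with compounds, and growth inhibition was determined by comparison with vehicle-treated cells.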
# [12] = NCI Yeast Anticancer Drug Screen. Data for the wt2 strain (AID 169);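 note: 0% = growth of vehicle-treated yeast cultures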; conditions: S. cerevisiae wt2 strain growth inhibition, stronger effect = higher value
# Method in brief: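 The panel's yeast strains carry defined changes in DNA repair or cell cycle genes. Each strain is grown with compound, and growth loss is scored relative to vehicle.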
# [13] = NCI Yeast Anticancer Drug Screen. Data for the mlh1 strain (AID 171);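 note: 0% = growth of vehicle-treated control cultures of the same strain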; conditions: S. cerevisiae mlh1 strain growth inhibition, stronger effect = higher value
# Method in brief: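 Inhibition values reflect reduced yeast growth in the presence of compound, referenced to vehicle controls, using a strain chosen for its alteration in DNA repair or cell cycle control.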
# [14] = NCI Yeast Anticancer Drug Screen. Data for the sgs1 strain (AID 173);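 note: 0% = growth of vehicle-only control cultures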; conditions: S. cerevisiae sgs1 mutant, stronger effect = higher value
# Method in brief: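 Vehicle-treated cultures served as reference for growth inhibition of a yeast strain altered in DNA damage repair or cell cycle control after compound exposure.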
# [15] = NCI Yeast Anticancer Drug Screen. Data for the mlh1 rad18 strain (AID 175); conditions: S. cerevisiae mlh1 rad18 strain growth inhibition, stronger effect = higher value
# Method in brief: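 Inhibition values reflect reduced growth of mutant yeast versus vehicle-treated controls following compound exposure; the mutations affect DNA damage repair.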
# [16] = NCI Yeast Anticancer Drug Screen. Data for the rad18 strain (AID 177); conditions: S. cerevisiae rad18 mutant growth inhibition, stronger effect = higher value
# Method in brief: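 Steps: expose repair-mutant yeast to compound; measure growth; express as inhibition relative to vehicle control.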
# [17] = at 5.0 µM (retest, dose inferred, filed as 0.5)
# [18] = at 50.0 µM (retest, dose inferred, filed as 5.0)
structure (smiles),measurement,setting,value
COc1cc(O)c2c(c1O)C(=O)c1cc(C)ncc1C2=O,growth inhibition,[1]; at 1.2 µM,9%
same,growth inhibition,[1]; at 3.7 µM,16%
same,growth inhibition,[1]; at 11.0 µM,29%
same,growth inhibition,[1]; at 33.0 µM,51%
same,growth inhibition,[1]; at 100.0 µM,72% (active)
same,growth inhibition,[2]; at 1.2 µM,6%
same,growth inhibition,[2]; at 3.7 µM,24%
same,growth inhibition,[2]; at 11.0 µM,36%
same,growth inhibition,[2]; at 33.0 µM,39%
same,growth inhibition,[2]; at 100.0 µM,48%
same,growth inhibition,[3]; at 1.2 µM,8%
same,growth inhibition,[3]; at 3.7 µM,20%
same,growth inhibition,[3]; at 11.0 µM,19%
same,growth inhibition,[3]; at 33.0 µM,48%
same,growth inhibition,[3]; at 100.0 µM,52%
same,growth inhibition,[4]; at 1.2 µM,5%
same,growth inhibition,[4]; at 3.7 µM,4%
same,growth inhibition,[4]; at 11.0 µM,15%
same,growth inhibition,[4]; at 33.0 µM,39%
same,growth inhibition,[4]; at 100.0 µM,60%
same,growth inhibition,[5]; at 1.2 µM,8%
same,growth inhibition,[5]; at 3.7 µM,13%
same,growth inhibition,[5]; [17],9%
same,growth inhibition,[5]; at 11.0 µM,33%
same,growth inhibition,[5]; at 33.0 µM,57%
same,growth inhibition,[5]; [18],48%
same,growth inhibition,[5]; at 50.0 µM,65.7%
same,growth inhibition,[5]; at 100.0 µM,86% (active)
same,growth inhibition,[6]; at 1.2 µM,10%
same,growth inhibition,[6]; at 3.7 µM,10%
same,growth inhibition,[6]; [17],8%
same,growth inhibition,[6]; at 11.0 µM,9%
same,growth inhibition,[6]; at 33.0 µM,9%
same,growth inhibition,[6]; [18],44%
same,growth inhibition,[6]; at 50.0 µM,23.2%
same,growth inhibition,[6]; at 100.0 µM,23%
same,growth inhibition,[7]; at 1.2 µM,31%
same,growth inhibition,[7]; at 3.7 µM,47%
same,growth inhibition,[7]; at 11.0 µM,70% (active)
same,growth inhibition,[7]; at 33.0 µM,91% (active)
same,growth inhibition,[7]; at 100.0 µM,94% (active)
same,growth inhibition,[8]; [17],9%
same,growth inhibition,[8]; [18],84% (active)
same,growth inhibition,[8]; at 50.0 µM,69.9%
same,growth inhibition,[9]; at 1.2 µM,16%
same,growth inhibition,[9]; at 3.7 µM,11%
same,growth inhibition,[9]; at 11.0 µM,5%
same,growth inhibition,[9]; at 33.0 µM,10%
same,growth inhibition,[9]; at 100.0 µM,12%
same,growth inhibition,[10]; [17],1%
same,growth inhibition,[10]; [18],12%
same,growth inhibition,[10]; at 50.0 µM,18.9%
same,growth inhibition,[11]; at 1.2 µM,14%
same,growth inhibition,[11]; at 3.7 µM,13%
same,growth inhibition,[11]; [17],5%
same,growth inhibition,[11]; at 11.0 µM,26%
same,growth inhibition,[11]; at 33.0 µM,51%
same,growth inhibition,[11]; [18],42%
same,growth inhibition,[11]; at 50.0 µM,75.9% (active)
same,growth inhibition,[11]; at 100.0 µM,73% (active)
same,growth inhibition,[12]; at 1.2 µM,39%
same,growth inhibition,[12]; at 3.7 µM,60%
same,growth inhibition,[12]; at 11.0 µM,83% (active)
same,growth inhibition,[12]; at 33.0 µM,91% (active)
same,growth inhibition,[12]; at 100.0 µM,95% (active)
same,growth inhibition,[13]; at 1.2 µM,7%
same,growth inhibition,[13]; at 3.7 µM,21%
same,growth inhibition,[13]; at 11.0 µM,41%
same,growth inhibition,[13]; at 33.0 µM,54%
same,growth inhibition,[13]; at 100.0 µM,87% (active)
same,growth inhibition,[14]; at 1.2 µM,12%
same,growth inhibition,[14]; at 3.7 µM,29%
same,growth inhibition,[14]; at 11.0 µM,77% (active)
same,growth inhibition,[14]; at 33.0 µM,88% (active)
same,growth inhibition,[14]; at 100.0 µM,84% (active)
same,growth inhibition,[15]; [17],17%
same,growth inhibition,[15]; [18],83% (active)
same,growth inhibition,[15]; at 50.0 µM,64.8%
same,growth inhibition,[16]; at 1.2 µM,4%
same,growth inhibition,[16]; at 3.7 µM,21%
same,growth inhibition,[16]; at 11.0 µM,28%
same,growth inhibition,[16]; at 33.0 µM,40%
same,growth inhibition,[16]; at 100.0 µM,60%
